Where “and” joins values, the source holds several entries; their conditions need not be identical. Identical values can stand only once. The campaign covered roughly 5,500 compounds. About 2,000 (36%) were called active. Inconclusive results (about 18%) are left out. No stated cut-off is given here; in the data, active means normalized growth mostly below about 0.91 (no sharp cut-off); inconclusive means no clear call, values can overlap the other calls; inactive means mostly above about 0.92. This is one part of the list.
Assay: chemical genetic growth profiling, strain panel (AID 1159580);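 further: tested at 20 µM; growth read once vehicle control cultures reached saturation at 30 °C; 1 = growth at the plate median or of vehicle wells; lower values mean less growth of the strain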
Settings: S. cerevisiae deletion strains, growth OD

Measured: normalized growth

CC(CCc1ccccc1)NC(C)C(O)c1ccc(O)cc1 (stereo not given)
inactive: locus YAL021C, strain ccr4, active compounds read low 0.992 | locus YAL026C, strain drs2, active compounds read low 0.995 | locus YAL030W, strain snc1, active compounds read low 0.999 | locus YAL040C, strain CLN3, active compounds read low 1.01 | locus YBL061C, strain skt5, active compounds read low 0.997 | locus YBR009C, strain hhf1, active compounds read low 1 | locus YBR021W, strain FUR4, active compounds read low 0.997 | locus YBR023C, strain chs3, active compounds read low 1.01 | locus YBR171W, strain sec66, active compounds read low 1.01 | locus YBR229C, strain ROT2, active compounds read low 0.955 | locus YBR231C, strain swc5, active compounds read low 1 | locus YBR279W, strain paf1, active compounds read low 0.995 | locus YCL011C, strain gbp2, active compounds read low 1.01 | locus YCL016C, strain dcc1, active compounds read low 1.01 | locus YCL029C, strain bik1, active compounds read low 0.981 | locus YCL061C, strain MRC1 (second series), active compounds read low 1 | locus YCL061C, strain MRC1, active compounds read low 0.998 | locus YCL069W, strain vba3, active compounds read low 0.998 | locus YCR088W, strain abp1, active compounds read low 1.01 | locus YDL005C, strain med2, active compounds read low 0.999 | locus YDL035C, strain GPR1, active compounds read low 0.977 | locus YDL040C, strain nat1, active compounds read low 1 | locus YDL074C, strain BRE1, active compounds read low 0.953 | locus YDL101C, strain DUN1, active compounds read low 0.978 | locus YDL134C, strain PPH21, active compounds read low 1 | locus YDL185W, strain tfp1, active compounds read low 0.984 | locus YDL192W, strain arf1, active compounds read low 0.992 | locus YDR001C, strain nth1, active compounds read low 0.999 | locus YDR069C, strain doa4, active compounds read low 0.977 | locus YDR101C, strain arx1, active compounds read low 0.998 | locus YDR137W, strain rgp1, active compounds read low 0.989 | locus YDR150W, strain NUM1, active compounds read low 0.984 | locus YDR159W, strain sac3, active compounds read low 0.99 | locus YDR162C, strain NBP2, active compounds read low 0.991 | locus YDR195W, strain ref2 1 | locus YDR297W, strain sur2, active compounds read low 0.993 | locus YDR318W, strain mcm21, active compounds read low 1 | locus YDR334W, strain swr1, active compounds read low 1.01 | locus YDR335W, strain msn5, active compounds read low 0.995 | locus YDR363W, strain ESC2, active compounds read low 0.998 | locus YDR388W, active compounds read low 0.993 | locus YDR392W, strain spt3, active compounds read low 0.963 | locus YDR502C, strain sam2, active compounds read low 1 | locus YEL003W, strain gim4, active compounds read low 0.979 | locus YEL037C, strain rad23, active compounds read low 1 | locus YEL061C, strain CIN8 (second series), active compounds read low 1 | locus YEL061C, strain CIN8, active compounds read low 0.987 | locus YER002W, strain NOP16, active compounds read low 1 | locus YER015W, strain faa2, active compounds read low 0.998 | locus YER016W, strain bim1, active compounds read low 0.999 | locus YER110C, active compounds read low 0.962 | locus YER111C, strain swi4, active compounds read low 0.999 | locus YER155C, strain BEM2 (second series), active compounds read low 1 | locus YER155C, strain BEM2, active compounds read low 0.993 | locus YER167W, strain BCK2, active compounds read low 0.99 | locus YFR010W, strain ubp6, active compounds read low 1 | locus YGL078C, strain dbp3, active compounds read low 0.993 | locus YGL086W, strain mad1, active compounds read low 0.975 | locus YGL167C, strain pmr1, active compounds read low 1 | locus YGL173C, strain kem1, active compounds read low 1.01 | locus YGL227W, strain vid30, active compounds read low 1 | locus YGL240W, strain doc1, active compounds read low 0.993 | locus YGL248W, strain PDE1, active compounds read low 0.97 | locus YGL253W, strain hxk2, active compounds read low 0.997 | locus YGR078C, strain PAC10, active compounds read low 0.981 | locus YGR135W, strain pre9, active compounds read low 0.989 | locus YGR229C, strain SMI1, active compounds read low 0.989 | locus YGR252W, strain gcn5, active compounds read low 0.974 | locus YHR013C, strain ard1, active compounds read low 0.991 | locus YHR027C, strain rpn1, active compounds read low 1.02 | locus YHR030C, strain SLT2, active compounds read low 0.995 and 0.972 | locus YHR079C, strain IRE1 (second series), active compounds read low 1 | locus YHR079C, strain IRE1, active compounds read low 0.959 | locus YHR094C, strain hxt1, active compounds read low 1 | locus YHR129C, strain ARP1, active compounds read low 0.987 | locus YHR142W, strain chs7, active compounds read low 1.01 | locus YHR200W, strain rpn10, active compounds read low 0.997 | locus YIL066C, strain RNR3, active compounds read low 0.988 | locus YIL073C, strain SPO22, active compounds read low 0.979 | locus YIL125W, strain kgd1, active compounds read low 0.989 | locus YIR030C, strain dcg1, active compounds read low 0.983 | locus YJL092W, strain hpr5, active compounds read low 1.01 | locus YJL095W, strain BCK1 (second series), active compounds read low 1.02 | locus YJL095W, strain BCK1, active compounds read low 0.981 and 0.985 | locus YJL115W, strain asf1, active compounds read low 1.01 | locus YJL129C, strain trk1, active compounds read low 0.98 | locus YJL134W, strain LCB3, active compounds read low 0.993 | locus YJL154C, strain vps35, active compounds read low 0.996 | locus YJL164C, strain tpk1, active compounds read low 0.992 | locus YJL166W, strain qcr8, active compounds read low 1 | locus YJL168C, strain set2, active compounds read low 0.991 | locus YJL187C, strain SWE1 (second series), active compounds read low 0.982 | locus YJL187C, strain SWE1, active compounds read low 1 | locus YJR043C, strain POL32, active compounds read low 1 | locus YJR066W, strain TOR1, active compounds read low 0.925
